Data on 69 compounds can be found in PubChem BioAssay AID485297 (National Center for Advancing Translational Sciences (NCATS), 2010).

Hit rate of the full screen: of about 320,000 compounds, about 9,100 (2.8%) were called active. Inconclusive results (about 3%) are left out. Only a selection was taken, and actives are over-represented in it overall. Values without a mark were called inactive. Calls come from the whole dose curve; as a rule, active = well fitted activation curve with a large enough effect; inconclusive = small, poorly fitted or top-dose-only effect; inactive = no such curve, though single readings can be large or run the other way.
Potency is the fitted concentration of half-maximal effect.

This test is described as follows: qHTS Assay for Rab9 Promoter Activators. For activation, negative = inhibition: % of control where 0% means no effect. Note: nearly all actives have a fitted effect of over 60% in size. The conditions noted are these: Huh7 Rab9 promoter-luciferase reporter, luminescence, 24 h; series mostly up to 9.22 µM; activation, negative = inhibition: at the top concentration. The text has this: NIH Chemical Genomics Center [NCGC] NIH Molecular Libraries Probe Production centers Network [MLPCN] MLPCN Grant: MH089537-01 Assay Submitter (PI): Yiannis A. Ioannou NCGC Assay Overview: Niemann Pick Type C (NPC) is a rare neurodegenerative lipidosis that is characterized by lipid storage in the endosomal/lysosomal system. Treatment modalities for this devastating disease are currently non-existent due to the severe obstacles associated with accessing the central nervous system with proteins or genes (Ioannou, 2000). We have developed a new paradigm, termed "Orphan Receptor Bypass Therapy" (ORByT), to address these disorders. This paradigm posits the existence of endogenous "suppressor" proteins whose expression can dramatically improve LSD pathogenesis. The goal is the identification/discovery of small chemical compounds that can modulate the expression of these proteins and provide a new treatment modality for these devastating disorders. One such protein whose overexpression reverses aspects of the NPC phenotype is Rab9. We have developed and optimized a cell based luciferase reporter assay in 1536 well format for the identification of up-regulators of the Rab9 promoter.
The Rab9 promoter is cloned in front of the luciferase reporter gene, therefore […] promoter activation results in luciferase expression. Frozen stock of the Rab9 promoter transfected Huh7 cells were obtained from the laboratory of Dr. Yiannis Ioannou (The Mount Sinai School of Medicine, New York, NY). Cells were propagated and maintained at NCGC in medium containing RPMI-1640 supplemented with 10% FBS, 2mM L-glutamine, and 50ug/ml penicillin/streptomycin. Cells were harvested in and plated for assays in OP-MEM I reduced-serum medium supplemented with 10% FBS. The Amplite luciferase reporter gene assay kit was purchased from ABD Bioquest and prepared/stored according to manufacturers recommendations. qHTS Assay Setup: 1.Dispensed 5ul of Huh7 cells stably expressing Rab9-luciferase at a density of 1500 cells per well 1536-well plates. 2.Incubate cells at 37C, 5% CO2, and 95% humidity for 2 hours. 3.Transferred 23nl per well of compound in DMSO solution. 4.Incubated at 37C, 5% CO2, and 95% humidity for 24 hours. 5.Dispensed 3ul per well of Amplite reagent(ABD Bioquest) per well. 6.Incubate at ambient for 10 minutes. 7.Read using the luminescence protocol on the ViewLux plate reader (Perkin Elmer).
Turning to `Cc1nc2ccccc2c(-c2ccccc2)c1C(=O)c1ccccc1`, the “activation, negative = inhibition” value was -2.28%.

For `CC(=O)c1ccc(N2CCN(C(=O)CCc3ccccc3)CC2)cc1`, the “activation, negative = inhibition” value is 4.67%.

Consider `CC(=O)Oc1cccc(C(=O)Nc2ccccc2NC(=O)c2cccc(OC(C)=O)c2)c1`, for which the “activation, negative = inhibition” value is -3.88%.

Turning to `COc1ccc(C)cc1NC(=O)c1cc(-c2ccccc2)nc2c1cnn2C(C)C`, the “activation, negative = inhibition” value was 0.172%.

Regarding `O=C(CCNC(=O)c1ccc(Br)cc1)NCC(c1ccco1)N1CCCCC1` (centres undefined), the “activation, negative = inhibition” value is -0.0856%.

As for `Cc1cnc(NC(=O)C2CCCC2)s1`, the “activation, negative = inhibition” value was 2.21%.

`COc1ccc(C(=O)Cc2cnn(-c3ccccc3)c2)c(O)c1`: the Potency is 3160 nM (active).

For `O=C(Nc1ccc(NC(=O)c2ccco2)c(Cl)c1)c1cccc([N+](=O)[O-])c1`, the “activation, negative = inhibition” value was 2.88%.

As for `O=[N+]([O-])c1cccc(C2=NCCS2)c1`, the “activation, negative = inhibition” value is 1.16%.

Consider `c1ccc(-n2cccc2)c(N2CCCCC2)c1`, for which the “activation, negative = inhibition” value is -2%.

Turning to `CCc1ccc(C(=O)N2CCN(S(=O)(=O)c3sc(C(=O)O)c(C)c3C(=O)O)CC2)cc1`, the “activation, negative = inhibition” value was 0.966%.

Regarding `Cc1ccc(OCC(=O)N2CCN(S(=O)(=O)c3ccc(Cl)s3)CC2)cc1C`, the “activation, negative = inhibition” value was -6.05%.

With `CCOc1ccc(NC(=O)c2cccc3c2C(=O)N(CC2CCCO2)C3)cc1` (centres undefined), the “activation, negative = inhibition” value was 13.7%.

For the compound `Clc1ccc2nc(CSc3ccccc3)cn2c1`, the Potency was 316 nM (active).

`COc1ccc(NS(=O)(=O)c2cc(NC(=O)COc3ccccc3F)ccc2OC)cc1`: the “activation, negative = inhibition” value is 1.94%.

On to `CCOC(=O)c1nc(-c2ccc3c(c2)OCO3)[nH]c1C`, for which the “activation, negative = inhibition” value is 20.9%.

As to `CCOC(=O)CSc1nnc(-c2ccc([N+](=O)[O-])cc2)o1`, the “activation, negative = inhibition” value is -5.1%.

For the compound `COc1ccc(-c2cn3ccc(C)cc3n2)cc1`, the Potency is 112 nM (active).

For `Cc1noc(C)c1COc1ccc(C(=O)NCCOc2ccccc2)cc1`, the “activation, negative = inhibition” value is 20.5%.

Consider `CCN(CC)S(=O)(=O)c1ccc(-c2cn3ccc(C)cc3n2)cc1`, for which the Potency is 2240 nM (active).

As for `COc1cc2ccccc2cc1C(=O)Nc1nc(C)c(C(C)=O)s1`, the Potency was 3980 nM (active).

As to `O=C(O[C@@H]1[C@H](Cc2ccccc2)NS(=O)(=O)[C@H]2C[C@@H]3C=C[C@]12O3)c1ccccc1Br`, the “activation, negative = inhibition” value was -9.32%.

For `CCN(c1cccc(C)c1)S(=O)(=O)c1ccc(-c2coc(C)n2)cc1`, the “activation, negative = inhibition” value is 0.0972%.

Regarding `COc1ccc(NC(=S)N2N=CCC2c2ccccc2)cc1` (centres undefined), the Potency is 3160 nM (active).

Take `Cc1cc(NC(=O)CCC(=O)N(CC(=O)NCC2CCCO2)c2ccccc2)no1` (centres undefined): the “activation, negative = inhibition” value is 3.92%.

Consider `CC(C)CN(C(=O)CSc1nncn1C)C1CCS(=O)(=O)C1` (centres undefined), for which the “activation, negative = inhibition” value is 1.54%.

Regarding `CCCn1c(=O)c(C(=O)Nc2cc(C)ccn2)c(O)c2ccccc21`, the “activation, negative = inhibition” value was 13.5%.

Consider `CCCc1ccc(OCCNC(=O)c2ccco2)cc1`, for which the “activation, negative = inhibition” value is 28.3%.

For `COc1ccc(-c2nnc3n2CCCCC3)cc1`, the “activation, negative = inhibition” value was -1.16%.

As to `Cc1cccc(-c2nc3ccc(C(=O)NCCN4CCN(C)CC4)cc3nc2-c2cccc(C)c2)c1`, the “activation, negative = inhibition” value was 2.86%.

For the compound `CC(=O)c1ccc(N2Cc3ccccc3C2)cc1`, the Potency was 1780 nM (active).

`O=C(CCc1ccccc1F)N1CCN(c2ccccc2)CC1`: the “activation, negative = inhibition” value was 3.89%.

Turning to `COC(=O)c1cc2c(N)c(C(=O)c3ccc(Cl)cc3)sc2nc1C(OC)OC`, the “activation, negative = inhibition” value is -6.44%.

On to `O=C(CN1C(=O)c2ccccc2S1(=O)=O)N1CCc2ccccc21`, for which the “activation, negative = inhibition” value was -38.7%.

As to `N#Cc1ccc(CN2CCN(CC(=O)Nc3ccccc3C(=O)NC3CC3)CC2)cc1`, the “activation, negative = inhibition” value is -2.19%.

For the compound `CN(C)C(CNC(=O)c1ccc(OCc2cn3ccccc3n2)cc1)c1ccco1` (centres undefined), the “activation, negative = inhibition” value is 25.7%.

With `O=C(Nc1ccc2oc(-c3ccc4ccccc4c3)nc2c1)c1cccs1`, the Potency was 1260 nM (active).

As for `CN(C(=O)CSc1nnc(-c2ccc3c(c2)OCO3)o1)C1CCS(=O)(=O)C1` (centres undefined), the “activation, negative = inhibition” value was -4.13%.

Consider `N#Cc1nc(Cc2cccc3ccccc23)oc1NCc1ccc2c(c1)OCO2`, for which the “activation, negative = inhibition” value was 1.47%.

Take `Cc1ccc(C)c(NC(=O)C(c2ccccc2)N2CCN(CC(=O)NC3CC3)CC2)c1` (centres undefined): the “activation, negative = inhibition” value was -2.84%.

As to `Cc1ccc(C(=O)Cn2cccn2)cc1`, the “activation, negative = inhibition” value was -3.96%.

Consider `COc1ccc(Cl)cc1NC(=O)CN(C)C(=O)c1ccc2n[nH]nc2c1`, for which the “activation, negative = inhibition” value is -1.33%.

Take `COc1cccc(C(=O)Nc2cccnc2)c1OC`: the “activation, negative = inhibition” value is -3.29%.

As for `COc1ccc(-c2cn3ccsc3n2)cc1`, the Potency was 708 nM (active).

In the case of `COc1ccccc1C(=O)Nc1ccc(OCC(=O)N2CCCCC2)cc1`, the “activation, negative = inhibition” value is -4.82%.

`O=C(Nn1cnc2ccccc2c1=O)c1ccccc1`: the “activation, negative = inhibition” value is -0.0477%.

Take `Nc1ccc(-c2sc(N)nc2-c2ccccc2)cc1`: the “activation, negative = inhibition” value is -1.5%.

As for `Cc1cccc(NC(=O)/C=C/c2ccc3c(c2)OCO3)n1`, the Potency was 562 nM (active).

Take `COc1ccc(-c2cc(C(=O)NCCCn3ccnc3)no2)cc1`: the “activation, negative = inhibition” value is 0.776%.

In the case of `COc1ccc(-n2ncc3c(N4CCCc5ccccc54)ncnc32)cc1`, the Potency is 794 nM (active).

For `COc1ccc(OCc2n[nH]c(=S)n2N)cc1`, the “activation, negative = inhibition” value was -6.39%.

`CC(=O)c1c(C)[nH]c(C(=O)COc2ccc3c(C)cc(=O)oc3c2)c1C`: the “activation, negative = inhibition” value is -9.12%.

With `O=C(N/N=C/c1ccccn1)c1cccnc1`, the “activation, negative = inhibition” value is -1.61%.

Take `COc1ccc(NC(=O)CCC(=O)Nc2nnc(C3CCCCC3)s2)cc1`: the “activation, negative = inhibition” value was 10.1%.

On to `NC1CCN(O)C1=O` (centres undefined), for which the activation, negative = inhibition was -1.45% [at 46.1 µM].

As to `CCN(c1ccccc1)S(=O)(=O)c1cccc(C(=O)NCc2ccccc2CN2CCOCC2)c1`, the “activation, negative = inhibition” value is -2.11%.

With `CN(c1ccc(O)cc1)c1nc(-c2cccnc2)cs1`, the “activation, negative = inhibition” value is 2.25%.

As for `COc1ccc(S(=O)(=O)Nc2cc(C)on2)cc1NC(C)=O`, the “activation, negative = inhibition” value is 1.82%.

As to `COc1ccc(-c2cc(C(=O)NCCCN3CCCC3=O)c3ccccc3n2)cc1OC`, the “activation, negative = inhibition” value was 8.83%.

As to `COc1ccccc1N1CCN(C(=O)C(=O)N/N=C/c2ccccc2F)CC1`, the “activation, negative = inhibition” value was -6.38%.

Take `Cc1ccc(S(=O)(=O)N(C)CC(=O)NCC(c2ccc(F)cc2)N2CCOCC2)cc1` (centres undefined): the “activation, negative = inhibition” value is 0.398%.

On to `COc1cc2c(cc1OC)/C(=C/C(=O)c1ccc(NC(C)=O)cc1)NCC2`, for which the “activation, negative = inhibition” value was -2.71%.

Consider `c1cnc(Nc2nc(-c3ccc4ccccc4c3)cs2)nc1`, for which the Potency is 282 nM (active).

Take `O=C(O)CSc1ccc(S(=O)(=O)N2CCCC2)cn1`: the “activation, negative = inhibition” value is 9.49%.

Turning to `O=C(CN1CCN(c2ccccc2F)CC1)c1ccc2c(c1)OCO2`, the “activation, negative = inhibition” value is -10.7%.

Consider `Cc1ccc2cc(/C=N/Nc3ccc(C(=O)O)cc3)c(Cl)nc2c1`, for which the Potency was 1260 nM (active).

Turning to `Cc1cccc(OCCC(=O)Nc2ccccc2C(N)=O)c1`, the “activation, negative = inhibition” value is 2.71%.

Consider `CCCOc1ccc(C(=O)NCCc2ccccc2)cc1`, for which the Potency was 447 nM (active).

`Cc1cc(C(=O)COC(=O)CCCN2C(=O)c3ccccc3C2=O)c(C)n1C`: the “activation, negative = inhibition” value is -6.04%.
